Z-score and composite z-score data for 6 molecules are collected here from PubChem BioAssay.

Several values for one entry are separate records, joined by “and”; a condition that tells them apart may be missing. Identical values can stand only once. Activity calls are given as the source filed them.

The nature of assay [1]: optical density shifts of acrAB sulA E. coli – strain DRC41, OD650, 48 h, E. coli filamentation inducer project, primary screen (AID 1152).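 Further: E. coli MC1000 strain DRC41 lacking acrAB efflux pump and sulA.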 To be noted: higher = more signal, called active from +8 up or from −8 down.
Assay [2] is described as follows: probe aLefty1 binding on compound microarray – biochemical, small-molecule microarray, 635/667 nm fluorescence, primary screen (AID 1153).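 Further: score merges spot fluorescence with signal-to-noise ratio from the scanned slide images.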 Particulars: higher = more signal.
A short description of assay [3]: plasmodial surface anion channel blockers, osmotic lysis – cell-based, P. falciparum Indochina, OD700, 1 h, primary screen (AID 1154). To be noted: P. falciparum Indochina infected RBC osmotic lysis, higher = more signal, called active from +8 up or from −8 down.
Assay [4] is described as follows: plasmodial surface anion channel blockers, osmotic lysis – cell-based, P. falciparum Indochina, OD700, 2 h, primary screen (AID 1155).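 Further: lysis reports solute entry through the parasite surface anion channel PSAC.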 Particulars: P. falciparum Indochina infected erythrocytes, higher = more signal, called active from +8 up or from −8 down.
Assay [5] can be described thus: changes in parasitized red cell lysis, either direction – P. falciparum Indochina, OD700, 3 h, PSAC antagonist project, primary screen (AID 1156). To be noted: P. falciparum-infected erythrocytes, osmotic lysis, higher = more signal, called active from +8 up or from −8 down.
A short description of assay [6]: plasmodial surface anion channel blockers, osmotic lysis – cell-based, P. falciparum Indochina, OD700, 18 h, primary screen (AID 1157). To be noted: P. falciparum Indochina infected erythrocytes, osmotic lysis OD700, 18 h; higher = more signal, called active from +8 up or from −8 down.
Assay [7] in a line: S6 kinase pathway phospho-S6 level changes – cell-based, A549, cytoblot, luminescence, serum-stimulated, primary screen (AID 1158).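 Further: serum-stimulated A549 lung adenocarcinoma cells; signal is phosphorylated S6 detected by cytoblot immunostaining with HRP secondary.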 To be noted: 5 h, higher = more signal.
The target of assay [8] is NADPH oxidase 2 (Homo sapiens) (UniProt P04839). Nature of the assay: compounds shifting NOX2 Amplex Red fluorescence – cell-based, HEK293-NOX2, PMA-stimulated, NOX inhibitor project, primary screen (AID 1159). Further: test concentration not given here. Particulars: 45 min, higher = more signal, called active from +8 up or from −8 down.
In assay [9] the target is NADPH oxidase 4 (Homo sapiens) (UniProt Q9NPH5). In words: compounds shifting NOX4 Amplex Red fluorescence – cell-based, HEK293-NOX4, tetracycline-induced, NOX inhibitor project, primary screen (AID 1160). Particulars: HEK293-NOX4, Amplex Red H2O2 fluorescence, 45 min; higher = more signal, called active from +8 up or from −8 down.
Assay [10] has as its target NADPH oxidase 5 (Homo sapiens) (UniProt Q96PH1). In words: compounds shifting NOX5 Amplex Red fluorescence – cell-based, HEK293-NOX5, NOX inhibitor project, primary screen (AID 1161). Particulars: HEK293-NOX5, ionomycin, 45 min, higher = more signal.
A short description of assay [11]: compound effects on lung adenocarcinoma cell viability – A549, calcein-AM fluorescence, 48 h, basal, profiling panel (AID 1162). Further: test concentration not given here. To be noted: higher = more signal.
The nature of assay [12]: compound effects on differentiated 3T3-L1 adipocyte viability – cell-based, 3T3-L1 adipocytes, calcein-AM fluorescence, 48 h, basal, profiling panel (AID 1163). Further: test concentration not given here. Particulars: 3T3-L1 adipocytes viability, higher = more signal.
A short description of assay [13]: compound effects on hepatocellular carcinoma cell viability – HepG2, calcein-AM fluorescence, 48 h, basal, profiling panel (AID 1164). Further: test concentration not given here. To be noted: higher = more signal.
The nature of assay [14]: compound effects on multiple myeloma cell viability – MM1S, calcein-AM fluorescence, 48 h, basal, profiling panel (AID 1165).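 Further: viability of MM1S multiple myeloma cells under basal unstimulated conditions; test concentration not given here.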 To be noted: higher = more signal.
A short description of assay [15]: calcein-AM signal in unstimulated myeloma cells – cell-based, calcein-AM fluorescence, 48 h, PK04 Diversity Set, profiling panel (AID 1166).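 Further: cells grown under basal conditions without added stimulus; test concentration not given here.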 Particulars: RPMI8226 myeloma viability, higher = more signal.
Assay [16] in a line: JC-1 mitochondrial signal, unstimulated HepG2 cells – cell-based, JC-1 fluorescence, 24 h, 100 nL compound, profiling panel (AID 1167). Further: test concentration not given here. To be noted: HepG2 mitochondrial potential, higher = more signal.
Assay [17] in a line: JC-1 mitochondrial signal, unstimulated adipocytes – cell-based, JC-1 fluorescence, 3T3-L1 adipocytes, 24 h, 100 nL compound, profiling panel (AID 1168). Further: test concentration not given here. Particulars: JC-1 mitochondrial fluorescence, higher = more signal, called active from +8 up or from −8 down.
Assay [18] can be described thus: JC-1 mitochondrial signal, unstimulated myeloma cells – cell-based, JC-1 fluorescence, RPMI8226, 24 h, 100 nL compound, profiling panel (AID 1169). Further: test concentration not given here. Particulars: JC-1 mitochondrial potential fluorescence, higher = more signal.
Assay [19] can be described thus: JC-1 mitochondrial signal, unstimulated MM1S myeloma – cell-based, JC-1 fluorescence, 24 h, 100 nL compound, profiling panel (AID 1170). Further: test concentration not given here. To be noted: MM1S mitochondrial potential, higher = more signal.
Assay [20] can be described thus: resazurin metabolic signal in A549 cells – cell-based, resazurin fluorescence, 24 h, PK04 Diversity Set, profiling panel (AID 1171). Further: test concentration not given here. To be noted: A549 viability, higher = more signal, called active from +8 up or from −8 down.

NADPH oxidase 4 (Homo sapiens), sequence (Q9NPH5 whole entry, looked up): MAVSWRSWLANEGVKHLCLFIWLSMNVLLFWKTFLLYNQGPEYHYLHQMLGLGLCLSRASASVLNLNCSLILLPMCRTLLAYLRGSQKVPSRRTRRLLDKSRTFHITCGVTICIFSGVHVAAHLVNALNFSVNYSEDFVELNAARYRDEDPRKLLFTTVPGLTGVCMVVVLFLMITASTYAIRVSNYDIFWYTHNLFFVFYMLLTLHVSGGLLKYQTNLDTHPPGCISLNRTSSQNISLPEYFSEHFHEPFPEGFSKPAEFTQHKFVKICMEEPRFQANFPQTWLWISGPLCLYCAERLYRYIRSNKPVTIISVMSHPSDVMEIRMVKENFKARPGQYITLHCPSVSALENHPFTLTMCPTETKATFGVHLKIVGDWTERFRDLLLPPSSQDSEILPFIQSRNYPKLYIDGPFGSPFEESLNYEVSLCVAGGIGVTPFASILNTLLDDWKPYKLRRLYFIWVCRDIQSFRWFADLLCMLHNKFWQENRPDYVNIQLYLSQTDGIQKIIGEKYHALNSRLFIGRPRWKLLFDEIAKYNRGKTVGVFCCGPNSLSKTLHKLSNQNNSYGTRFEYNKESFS
NADPH oxidase 2 (Homo sapiens), sequence (P04839 whole entry, looked up): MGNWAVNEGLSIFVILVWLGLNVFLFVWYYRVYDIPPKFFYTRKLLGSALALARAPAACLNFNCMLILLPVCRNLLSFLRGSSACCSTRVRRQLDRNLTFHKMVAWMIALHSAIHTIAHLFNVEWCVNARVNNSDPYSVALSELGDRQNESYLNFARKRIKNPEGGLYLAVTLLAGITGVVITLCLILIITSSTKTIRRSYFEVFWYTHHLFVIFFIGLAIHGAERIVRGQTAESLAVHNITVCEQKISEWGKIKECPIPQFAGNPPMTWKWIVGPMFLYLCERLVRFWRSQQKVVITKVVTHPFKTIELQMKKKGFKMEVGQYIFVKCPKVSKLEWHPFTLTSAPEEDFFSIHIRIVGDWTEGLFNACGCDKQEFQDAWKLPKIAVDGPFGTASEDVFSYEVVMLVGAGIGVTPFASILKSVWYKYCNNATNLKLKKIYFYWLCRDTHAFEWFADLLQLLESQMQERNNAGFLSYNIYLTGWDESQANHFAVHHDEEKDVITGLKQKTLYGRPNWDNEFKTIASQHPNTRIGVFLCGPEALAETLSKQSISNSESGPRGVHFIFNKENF
NADPH oxidase 5 (Homo sapiens), sequence (Q96PH1 whole entry, looked up): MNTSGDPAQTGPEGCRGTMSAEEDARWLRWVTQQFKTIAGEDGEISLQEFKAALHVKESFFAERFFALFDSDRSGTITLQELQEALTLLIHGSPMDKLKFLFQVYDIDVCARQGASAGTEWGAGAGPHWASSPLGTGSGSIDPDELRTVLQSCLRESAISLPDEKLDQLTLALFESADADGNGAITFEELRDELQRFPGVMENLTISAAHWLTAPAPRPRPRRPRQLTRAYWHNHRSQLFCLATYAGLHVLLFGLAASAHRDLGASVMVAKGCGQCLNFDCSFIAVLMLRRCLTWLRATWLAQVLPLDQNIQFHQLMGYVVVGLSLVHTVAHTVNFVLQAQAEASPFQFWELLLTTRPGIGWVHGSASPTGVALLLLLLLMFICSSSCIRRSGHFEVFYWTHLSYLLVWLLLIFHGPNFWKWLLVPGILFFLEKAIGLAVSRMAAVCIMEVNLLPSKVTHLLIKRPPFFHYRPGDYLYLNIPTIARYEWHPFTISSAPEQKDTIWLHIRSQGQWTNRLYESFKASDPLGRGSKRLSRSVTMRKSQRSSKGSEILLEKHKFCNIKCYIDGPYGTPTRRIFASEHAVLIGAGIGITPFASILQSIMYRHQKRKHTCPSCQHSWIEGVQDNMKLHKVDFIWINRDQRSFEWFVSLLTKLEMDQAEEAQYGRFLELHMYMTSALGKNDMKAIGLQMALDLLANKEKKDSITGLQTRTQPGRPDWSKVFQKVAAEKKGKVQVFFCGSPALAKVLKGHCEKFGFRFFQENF

Regarding `C=CCN(CCCC)C(=O)C1N(c2c(Cl)cccc2CO)C(=O)C2C(C(=O)O)C3C=CC21O3` (stereo not given), the z-score in [1] was -0.074 (inactive) and 2.24 (inactive); in assay [3] it was 1.2 (inactive) and 1.94 (inactive); in assay [4], 1.05 (inactive) and 0.871 (inactive); in assay [5] it was 0.116 (inactive) and 0.127 (inactive); in [6], 0.162 (inactive) and 0.432 (inactive); in [7] it was -0.352 and 0.113. In addition, the z-score was 0.6 (inactive) and 0.353 (inactive) in [8]; -0.381 (inactive) and -0.863 (inactive) in assay [9]; -0.708 and 0.0892 in assay [10]; -0.313 and -0.498 in [11]; 1.21 and 1.63 in assay [12]; -1.25 and -0.852 in assay [13]. The z-score was 0.96 and 0.468 in assay [14]; -0.497 and -0.251 in [15]; -1.04 and -0.518 in assay [16]; -0.291 (inactive) and 0.159 (inactive) in [17]; 0.0487 and -0.0566 in [18]; 0.488 and 0.599 in assay [19]. For the same molecule, the z-score in assay [20] was -0.822 (inactive) and -0.0069 (inactive). The composite z-score in assay [2] is -0.0544 and 0.452.
Regarding `C=C[C@@H](OC)[C@H](O)c1ccc(OCCO)cc1`, the z-score in assay [1] was -0.368 (inactive) and 2.73 (inactive); in assay [3] it was -0.167 (inactive) and 1.57 (inactive); in [4] it was 0.139 (inactive) and -0.317 (inactive); in assay [5] it was -0.123 (inactive) and -0.29 (inactive); in [6] it was 0.278 (inactive) and -0.993 (inactive); in [7], -0.424 and 2.8. Also, the z-score in assay [8] was -0.394 (inactive) and -0.426 (inactive); in assay [9] it was -0.164 (inactive) and -0.249 (inactive); in assay [10], -0.743 and -1.57; in assay [11], 0.143 and 0.72; in assay [12], -0.434 and 0.971; in assay [13], 0.124 and 0.628. Further, the z-score in [14] is 0.663 and 0.916; in [15] it was -0.486 and 0.64; in assay [16], -0.244 and 0.904; in assay [17], 0.36 (inactive) and -1.97 (inactive); in [18], -0.982 and -0.69; in assay [19], 0.88 and -1.28. For the same molecule, in assay [20], the z-score is -0.133 (inactive) and -0.135 (inactive). In addition, in assay [2], the composite z-score is -0.0984 and -0.53.
On to `COC(=O)C1=C(C)N(Cc2ccccc2)[C@]23O[C@](C(=O)OC)(C(=O)N2[C@@H]1c1ccccc1)[C@H]1CCCC(=O)[C@H]13`, for which the z-score in assay [1] was 0.0211 (inactive) and -0.587 (inactive); in assay [3], 1.12 (inactive) and 0.466 (inactive); in assay [4], 0.314 (inactive) and 0.0982 (inactive); in assay [5], 0.0988 (inactive) and 0.882 (inactive); in [6], 0.0037 (inactive) and -1.37 (inactive); in assay [7], -0.0731 and 2.28. For the same molecule, the z-score in assay [8] was -2.97 (inactive) and -0.233 (inactive); in [9], 0.743 (inactive) and 0.178 (inactive); in assay [10], 0.244 and -0.624; in [11], 0.144 and -0.51; in [12] it was 0.474 and 0.827; in [13], -0.336 and -0.818. In addition, the z-score was -3.25 and -1.15 in [14]; -1.18 and -0.337 in assay [15]; 0.662 and 0.827 in [16]; 1.33 (inactive) and 0.966 (inactive) in assay [17]; -0.736 and 0.0334 in assay [18]; 0.291 and -0.342 in [19]. Moreover, the z-score in assay [20] is 0.207 (inactive) and -0.277 (inactive). In addition, the composite z-score in assay [2] is -0.0559 and 0.101.
As for `C=CCN(C(=O)C(c1cccs1)N(CCOCCO)C(=O)/C=C\C(=O)O)C(C)(C)C` (stereo not given), the z-score was 1.56 (inactive) and 0.971 (inactive) in assay [1]; -1.2 (inactive) and -1.15 (inactive) in assay [3]; -0.172 (inactive) and -0.307 (inactive) in assay [4]; 0.0342 (inactive) and -0.837 (inactive) in assay [5]; 0.011 (inactive) and -0.113 (inactive) in [6]; 0.234 and 0.15 in assay [7]. The z-score in assay [8] is -0.302 (inactive) and -0.0837 (inactive); in assay [9], -0.904 (inactive) and -0.857 (inactive); in [10], 0.0514 and 0.0449; in assay [11], 1.01 and 1.61; in [12], -0.515 and -0.161; in [13], 1.25 and 0.41. For the same molecule, the z-score is 1.62 and 0.903 in assay [14]; 0.116 and 0.954 in [15]; 1.07 and 0.991 in assay [16]; 1.16 (inactive) and 0.0544 (inactive) in assay [17]; 0.28 and -0.0177 in [18]; 0.987 and 0.588 in [19]. Also, in [20], the z-score is 0.111 (inactive) and -0.422 (inactive). Moreover, in [2], the composite z-score is -0.371 and -0.355.
Consider `C[C@@H](c1ccccc1)N1C(=O)[C@H]2[C@H]3[C@H](O)[C@H](O)CC(=O)[C@@H]3CC[C@H]2C1=O`, for which the z-score in assay [1] was 0.212 (inactive); in [3], 0.207 (inactive); in assay [4] it was -1.39 (inactive); in assay [5], 0.279 (inactive); in assay [6], -1.63 (inactive); in [7], 0.732. The z-score is -0.0197 (inactive) in assay [8]; 0.237 (inactive) in assay [9]; 0.776 in [10]; 0.0128 in [11]; 0.762 in [12]; 1.15 in [13]. Moreover, the z-score in [14] is 0.288; in assay [15] it was -1.17; in assay [16], 0.921; in [17] it was 2.42 (inactive); in assay [18] it was -0.438; in [19], 1.65. Moreover, the z-score in [20] is -0.1 (inactive). This molecule also came in with a composite z-score in assay [2] of -0.229.
Take `CCOC(=O)C[C@H]1[C@H](OC(=O)c2ccccc2-c2ccccc2)[C@@H](NC(=O)c2ccccc2)c2cc(OCCCO)ccc2N1C(=O)c1ccc2ccccc2n1`: the z-score in assay [1] is 0.869 (inactive) and -0.664 (inactive); in assay [3] it was 5.24 (inactive) and 2.8 (inactive); in [4], 0.709 (inactive) and 0.295 (inactive); in assay [5], 0.195 (inactive) and -0.416 (inactive); in assay [6], 0.353 (inactive) and 0.188 (inactive); in [7], 0.649 and -0.172. The z-score is -0.556 (inactive) and -1.18 (inactive) in assay [8]; 0.848 (inactive) and 0.921 (inactive) in [9]; 2.2 and 0.732 in assay [10]; 0.916 and -0.393 in assay [11]; 0.804 and -0.0181 in [12]; 0.694 and 1.01 in assay [13]. Besides, the z-score in [14] is 0.175 and -1.55; in assay [15], -0.749 and -0.483; in assay [16], 0.733 and 1.5; in [17], 0.408 (inactive) and 0.209 (inactive); in [18], -1.08 and 0.127; in assay [19] it was -0.627 and 0.14. Also, the z-score in assay [20] was 0.65 (inactive) and 0.579 (inactive). Moreover, the composite z-score in assay [2] was 0.126 and 0.341.
